Measurements reported in PubChem BioAssay (NCI).
About 79,000 compounds went through this panel and 15% of them were active in at least one assay; those are over-represented in the sample as a whole. Unmarked numbers belong to inactive results. Activity calls are given as the source filed them. Cut-off read from the data, not from the text of the source: active = growth inhibition above about 70%; inactive = the rest.

Test: NCI Yeast Anticancer Drug Screen. Data for the mlh1 strain (AID 171);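 note: 0% = growth of vehicle-treated control cultures of the same strain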
Settings: S. cerevisiae mlh1 strain growth inhibition; at 3.7 µM; active compounds read high
How it was run: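 Yeast carrying a defined genetic alteration in DNA damage repair or cell cycle control were exposed to test compounds. Growth inhibition was measured relative to vehicle-treated controls.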

SMILES	growth inhibition [%]
CCOP(=O)(OCC)C(Cc1ccccc1)N=C(c1ccccc1)c1ccccc1 (stereo not drawn)	0
CCc1ncnc2cc(OCC3CO3)c(OC)cc12 (stereo not drawn)	-6
CCOC(=O)[C@H]1Nc2ccccc2C2c3ccccc3CC21 (stereo partly drawn)	28
O=CNc1ccc2c(c1)C(=O)c1ccccc1-2	10
CCOc1ccc2c(c1)c(CC(=O)O)cn2C	-4
OC1CSCCCSCCSCCCSC1	16
N#Cc1c(N)[nH]c2ccc(Sc3ccccc3)cc12	3
Cc1ccc(-c2ccc(Nc3c4ccccc4nc4ccccc34)cc2)cn1	2
c1ccc2c(c1)NC(NC1Nc3ccccc3N1)N2	1
OC(COc1cccc2ccccc12)CN1CCOCC1 (stereo not drawn)	21
CCC/C(Cl)=N\OC(=O)Nc1ccc(Br)cc1	19
COc1ccc(/C=C2\SC(=S)N(/C=C/c3nc4ccccc4[nH]c3=O)C2=O)cc1OC	5
O=C(NNc1ccnc2cc(Cl)ccc12)/C(=C\c1ccccc1Cl)NC(=O)c1ccccc1	0
CSC1=NNC(SC)=NN1	17
Cc1c(C2=C(Br)C(=O)N(C)C2=O)c(=O)n(C)c(=O)n1C	3
NCCNc1ccc(NCCN)c2c1C(=O)c1c(O)ccc(O)c1C2=O	20
Cn1c(=O)c(-c2ccccc2)c(N=[N+]=[N-])c2ccccc21	3
CCCCCCCCCCCCCCCCCCOCC(O)COP(=O)(O)OCC1OC(n2cc(F)c(=O)[nH]c2=O)CC1O (stereo not drawn)	19
CCS(=O)(=O)c1ccc(/C=C/C=N/NC(=S)NCC(C)C)cc1	0
CCC(=O)Oc1c(Cl)cc(Cl)c2ccccc12	-2

SMILES	growth inhibition [%]
COc1cc2c3c(cccc3c1)C(=O)N(CCN(C)C)C2=O	3
CN(C)c1ccc(C(C#N)=C(C#N)C#N)cc1	-6
O=C(CCCN1CCC2(CC1)CC(=O)N(N1CCCCCC1)C2=O)c1ccc(F)cc1	30
O=C1C2C(C(=O)N1c1ccc(OCc3ccccc3)cc1)C1c3ccccc3C2C2CCCCN21 (stereo not drawn)	4
CCN(CC)CCC(=O)c1ccc(Oc2ccc(F)cc2)cc1	37
O=Nc1c(NO)ccc2nn(-c3ccccc3)nc12	30
CC(=O)SCCC[Si](C)(C)CCCSC(C)=O	-3
O=C(O)C1CCCCC1c1c2ccc(=O)c(O)c-2oc2c(O)c(O)ccc12 (stereo not drawn)	-9
Cc1ccc(NN(NC(=O)OC(C)C)C(=O)OC(C)C)cc1	2
O=C1c2ccccc2C(=O)c2cc(CBr)ccc21	9
Cc1c(C(Cc2ccccc2N(C)C(=O)/C=C\C(=O)O)c2c[nH]c3ccccc23)c2ccccc2n1C (stereo not drawn)	-6
CC(C)/C(Cl)=N\OC(=O)Nc1ccc(F)cc1	2
O=C1OC(=O)C2CCCC3CCCC1C32 (stereo not drawn)	64
CCOC(=O)C(NC(=O)c1ccccc1)(N1CCN(c2cc3c(cc2F)c(=O)c(C(=O)O)cn3C2CC2)CC1)C(F)(F)F (stereo not drawn)	-1
COc1ccc(NC(=S)N/N=C(\c2ccccc2)c2ccccn2)cc1	-4
C=CCC1=C(C)C(OC(=O)/C=C/c2ccccc2)CC1=O (stereo not drawn)	-2
NNc1c(F)c(F)cc(F)c1F	-7
COP(=O)(OC)/C(=C\C1=CN(C(c2ccccc2)(c2ccccc2)c2ccccc2)CN1)NC=O	-13
COC(=O)c1cc(-c2ccc(C)cc2)[nH]c(=O)c1C#N	-2

Same assay, conditions: S. cerevisiae mlh1 strain growth inhibition; at 11.0 µM; active compounds read high

SMILES	growth inhibition
CCOP(=O)(OCC)C(Cc1ccccc1)N=C(c1ccccc1)c1ccccc1 (stereo not drawn)	5%
CCc1ncnc2cc(OCC3CO3)c(OC)cc12 (stereo not drawn)	9%
CCOC(=O)[C@H]1Nc2ccccc2C2c3ccccc3CC21 (stereo partly drawn)	52%
O=CNc1ccc2c(c1)C(=O)c1ccccc1-2	16%
CCOc1ccc2c(c1)c(CC(=O)O)cn2C	13%
OC1CSCCCSCCSCCCSC1	2%
N#Cc1c(N)[nH]c2ccc(Sc3ccccc3)cc12	11%
Cc1ccc(-c2ccc(Nc3c4ccccc4nc4ccccc34)cc2)cn1	18%
c1ccc2c(c1)NC(NC1Nc3ccccc3N1)N2	4%
OC(COc1cccc2ccccc12)CN1CCOCC1 (stereo not drawn)	33%
CCC/C(Cl)=N\OC(=O)Nc1ccc(Br)cc1	76% (active)
COc1ccc(/C=C2\SC(=S)N(/C=C/c3nc4ccccc4[nH]c3=O)C2=O)cc1OC	28%
O=C(NNc1ccnc2cc(Cl)ccc12)/C(=C\c1ccccc1Cl)NC(=O)c1ccccc1	7%
CSC1=NNC(SC)=NN1	20%
Cc1c(C2=C(Br)C(=O)N(C)C2=O)c(=O)n(C)c(=O)n1C	13%
NCCNc1ccc(NCCN)c2c1C(=O)c1c(O)ccc(O)c1C2=O	20%
Cn1c(=O)c(-c2ccccc2)c(N=[N+]=[N-])c2ccccc21	43%
CCCCCCCCCCCCCCCCCCOCC(O)COP(=O)(O)OCC1OC(n2cc(F)c(=O)[nH]c2=O)CC1O (stereo not drawn)	54%
CCS(=O)(=O)c1ccc(/C=C/C=N/NC(=S)NCC(C)C)cc1	-3%
CCC(=O)Oc1c(Cl)cc(Cl)c2ccccc12	0%

SMILES	growth inhibition
COc1cc2c3c(cccc3c1)C(=O)N(CCN(C)C)C2=O	-19%
CN(C)c1ccc(C(C#N)=C(C#N)C#N)cc1	-3%
O=C(CCCN1CCC2(CC1)CC(=O)N(N1CCCCCC1)C2=O)c1ccc(F)cc1	41%
O=C1C2C(C(=O)N1c1ccc(OCc3ccccc3)cc1)C1c3ccccc3C2C2CCCCN21 (stereo not drawn)	0%
CCN(CC)CCC(=O)c1ccc(Oc2ccc(F)cc2)cc1	58%
O=Nc1c(NO)ccc2nn(-c3ccccc3)nc12	97% (active)
CC(=O)SCCC[Si](C)(C)CCCSC(C)=O	-2%
O=C(O)C1CCCCC1c1c2ccc(=O)c(O)c-2oc2c(O)c(O)ccc12 (stereo not drawn)	-33%
Cc1ccc(NN(NC(=O)OC(C)C)C(=O)OC(C)C)cc1	5%
O=C1c2ccccc2C(=O)c2cc(CBr)ccc21	17%
Cc1c(C(Cc2ccccc2N(C)C(=O)/C=C\C(=O)O)c2c[nH]c3ccccc23)c2ccccc2n1C (stereo not drawn)	-7%
CC(C)/C(Cl)=N\OC(=O)Nc1ccc(F)cc1	6%
O=C1OC(=O)C2CCCC3CCCC1C32 (stereo not drawn)	93% (active)
CCOC(=O)C(NC(=O)c1ccccc1)(N1CCN(c2cc3c(cc2F)c(=O)c(C(=O)O)cn3C2CC2)CC1)C(F)(F)F (stereo not drawn)	0%
COc1ccc(NC(=S)N/N=C(\c2ccccc2)c2ccccn2)cc1	-2%
C=CCC1=C(C)C(OC(=O)/C=C/c2ccccc2)CC1=O (stereo not drawn)	-2%
NNc1c(F)c(F)cc(F)c1F	-6%
COP(=O)(OC)/C(=C\C1=CN(C(c2ccccc2)(c2ccccc2)c2ccccc2)CN1)NC=O	-8%
COC(=O)c1cc(-c2ccc(C)cc2)[nH]c(=O)c1C#N	0%
